# Results as given in PMC5540273 (PLoS ONE, 2017).
# Test system: T1, NIK
# T1 construct: gene MAP3K14
# Conditions: concentration: 1 μM, replicates: in singlicate; n = 1
# 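Also: KINOMEscan kinase panel screen.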
row,Compound,%Inh
1,Cn1cc(-c2ccc3c(c2)CCN3C(=O)Cc2cccc(Cl)c2)c2c(N)ncnc21 [GSK2606590],23%
2,COc1cc(Nc2ncc3c(C)nc(-c4cc5ccccc5[nH]4)n3n2)cc(OC)c1OC [GW869516],0%
3,O=C(Nc1cccc(-c2nn3ccccc3c2-c2ccnc(Nc3cccc(F)c3)n2)c1)c1c(F)ccc(F)c1Cl [GSK357952],36%
4,C[C@@H](Oc1cc(-n2cnc3cc(-c4ccnc(NCCS(C)(=O)=O)c4)ccc32)sc1C(N)=O)c1ccccc1Cl [GSK907232],0%
5,COc1cccc(-c2ccc3c(NC(=O)C4CC4)n[nH]c3n2)c1 [SB-710903],0%
6,Cc1ccc(C(=O)N2CC[C@@H](O)C2)cc1-n1c(C)cc(OCc2ccc(F)cc2F)c(Br)c1=O,0%
7,Cl.c1ccc(-c2ccc3c(Nc4ccc5[nH]ccc5c4)ccnc3c2)nc1 [GW440138],24%
8,CCc1ccc(-c2ccc3c(c2)-c2c(cnn2C)S(=O)(=O)N3C)cc1,0%
9,COc1ccc(Nc2nccc(NCCNC(=O)c3cc4ccccc4s3)n2)cc1 [GSK1379896],7%
10,Nc1ncc(-c2ccc3nccc(-c4ccncc4)c3c2)cc1S(=O)(=O)N1CCOCC1 [GSK1627798],0%
11,O=C(Nc1n[nH]c2cc(-c3ccoc3)ccc12)C1CC1 [SB-738481],9%
